The nature of this assay: calcein-AM signal in unstimulated myeloma cells – cell-based, calcein-AM fluorescence, 48 h, PK04 Diversity Set, profiling panel (AID 1166).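 Further: cells grown under basal conditions without added stimulus; test concentration not given here.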 Particulars: RPMI8226 myeloma viability, higher = more signal.
As to `COC(=O)[C@H](C)NC(=O)CCC1CC(OC(=O)NCc2cccc3ccccc23)CC2(CCCC(COC(=O)NCc3ccccc3)O2)O1` (stereo not given in full), the z-score was 0.769. As for `O=C1CCCC=C1C(O)C1CCCCC1` (stereo not given), the figure is -0.241; as for `COc1ccc(COC(=O)NN=C2C[C@@H](O)[C@@H](O)[C@@H]3[C@@H]4C(=O)N(Cc5ccccc5)C(=O)[C@@H]4CC[C@@H]23)cc1`, 1.61. As for `CO[C@H]1COC(=O)CC=C[C@H](C)[C@H](OC)COC(=O)[C@@H](C)NC(=O)CC=C[C@@H]1C`, the figure is 0.222; as for `CC(C)CON=C1[C@H]2CCn3c(=O)n(C)c(=O)n3[C@H]2[C@H](O)[C@@H]2O[C@H]12`, -0.441; as for `CCOC(=O)CCN1C(=O)[C@H]2[C@H]3[C@H](O)[C@H](O)CC(=NOCC=C(C)CCC=C(C)C)[C@@H]3CC[C@H]2C1=O`, -0.0685. As for `CC[C@@H](c1ccccc1)n1c(=O)n2n(c1=O)[C@H]1[C@H](O)[C@@H]3O[C@@H]3C(=NOCc3ccccc3)[C@H]1CC2`, the figure is -3.84; as for `CC(CCN1CCCc2nc(C)c(C)cc21)=NO[C@@H](C)c1cn([C@H](CO)Cc2ccccc2)nn1`, 0.049; as for `COC(=O)[C@H](C)NC(=O)CCC1CC(OC(=O)NCCc2ccc(F)cc2)CC2(CCCC(COC(=O)NCC3CCCCC3)O2)O1` (stereo not given in full), -1.85. As for `CCOC(=O)[C@H](Cc1ccccc1)NC(=O)CCC1CC(OC(=O)NCc2ccc3c(c2)OCO3)CC2(CCCC(COC(=O)NCCCN3CCCC3=O)O2)O1` (stereo not given in full), the z-score is -1.6. As for `CC(CCC(=O)OC[C@H]1O[C@H](C#Cc2ccccc2)C=C[C@@H]1Oc1ccc(C)cc1)=NOC[C@@H](C)[C@H](OCc1ccccc1)C(C)C`, the figure is 0.164. As for `CCN1C(=O)[C@H]2[C@H]3[C@H](O)[C@H](O)CC(=NOC[C@@H](O)[C@H]4O[C@@H]5OC(C)(C)O[C@@H]5[C@H]4O)[C@@H]3CC[C@H]2C1=O`, the figure is 0.12; as for `CC(C)CON=C1C[C@@H](O)[C@@H](O)[C@@H]2[C@@H]3C(=O)N(Cc4ccc5c(c4)OCO5)C(=O)[C@@H]3CC[C@@H]12`, -0.51; as for `C=CC[C@@H]1C=C[C@H](ON=C2C[C@@H](O)[C@@H](O)[C@@H]3[C@@H]4C(=O)N(CC)C(=O)[C@@H]4CC[C@@H]23)[C@@H](CO)O1`, -1.23.

With `CO[C@H]1COC(=O)CCC[C@H](C)[C@H](OC)COC(=O)CC=C[C@@H]1C`, the z-score was -0.351. Then `COc1ccc2c(c1)O[C@@H](c1cccc(C(F)(F)F)c1)[C@H](O)C2=O`, with 1.29; and `CC(CCN1CCCc2nc(C)c(C)cc21)=NOC[C@@H](O)COCc1ccco1`, with -0.441; and `CCN1C(=O)[C@H]2[C@H]3[C@H](O)[C@H](O)CC(=NO[C@@H]4O[C@H](CO)[C@@H](O)[C@H](O)[C@H]4O)[C@H]3CC[C@H]2C1=O`, with -0.982. For the compound `CCOC(=O)[C@H](CC(C)C)NC(=O)CCC1CC(OC(=O)NCc2ccc3c(c2)OCO3)CC2(CCCC(COC(=O)NCCOc3ccccc3)O2)O1` (stereo not given in full), the z-score was -1.43. Turning to `O=C1C2=CC[C@H]3C(=O)N(c4ccc(F)cc4F)C(=O)[C@H]3[C@H]2[C@H](O)[C@@H]2O[C@H]12`, the z-score was -0.397.

With `CC(=O)OC[C@H]1O[C@H](C#CCCc2ccccc2)C=C[C@@H]1OC(C)=O`, the z-score was -2.48. For the compound `CC(C)=NOC(C)CN1CCCc2nc(C)c(C)cc21` (stereo not given), the z-score is 0.0977. `COC(=O)[C@H](C)NC(=O)CCC1CC(OC(=O)NCc2cccc3ccccc23)CC2(CCCC(COC(=O)NCCOc3ccccc3)O2)O1` (stereo not given in full): the z-score is -3.01. Then `C[C@@H]1CC[C@@H](C(=O)O)N[C@H]1c1cccc(N2CCOCC2)c1`, with 1.07. For `COC(=O)[C@@H]1CC[C@H](C)[C@@H](c2ccc(Br)cc2)N1C[C@H](O)CN=[N+]=[N-]`, the z-score was -0.878. As for `CCOC(=O)[C@H](Cc1ccccc1)NC(=O)CCC1CC(OC(=O)NCCc2ccc(F)cc2)CC2(CCCC(COC(=O)NCc3cccc(C(F)(F)F)c3)O2)O1` (stereo not given in full), the figure is -1.82. Then `COc1cccc([C@H]2Oc3ccc(OC)cc3C(=NOCC[C@@H]3C=C[C@H](OC(C)=O)[C@@H](COC(C)=O)O3)[C@@H]2O)c1`, with -1.19; and `CC(=O)OC[C@H]1O[C@H](CC=NO[C@@H](C)c2cc(-c3c(C)cc(C)cc3C)no2)C=C[C@@H]1OC(C)=O`, with -1.29. Then `CCOC(=O)NN=C1C[C@@H](O)[C@@H](O)[C@@H]2[C@@H]3C(=O)N(c4ccc(F)cc4F)C(=O)[C@@H]3CC[C@H]12`, with -0.895.

Take `O=C1[C@H]2[C@H]3[C@H](O)[C@H](O)CC(=NO[C@@H]4O[C@H](CO)[C@@H](O)[C@H](O)[C@H]4O)[C@H]3CC[C@H]2C(=O)N1C[C@@H]1CCCO1`: the z-score was 0.269.

The record behind these values is PubChem BioAssay.
